Source: PubChem BioAssay (EPA / NIEHS)
Records with an inconclusive call do not appear. The source made the active and inactive calls. Rule for the calls: active = hit-call score of the fitted dose curve at least 0.9, where 1 is the maximum; inconclusive = response in the unintended direction; inactive = score below 0.9.

Legend:
[1] = ATG_XTT_Cytotoxicity: Cytotoxicity Assessment in the Attagene TRANS-FACTORIAL HepG2 Assay (AID 2283584);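 for AC50: XTT signal for cell number as viability in transfected HepG2 cells; cells exposed to compound for 24 h before reading; active means loss of viability signal versus DMSO baseline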
Summary of the method: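 Transfect HepG2 with GAL4-UAS reporter units, dose compound, incubate 24 h, then measure viable cell number by XTT. Fit concentration response against DMSO baseline.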

[2] = TOX21_p53_BLA_p2_viability: Viability Assessment in the Tox21 HCT-116 p53 Agonism Beta-lactamase Assay, Phase 2 (AID 2283591);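 note: compound exposure lasted 16 h at 37 °C; actives lower the ATP signal meaning cytotoxicity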
Summary of the method: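 HCT116 p53-bla cells, 4000/well, dosed after 5 h plating (217-fold dilution of DMSO stocks) and incubated 16 h at 37C. Viability taken as cellular ATP by CellTiter-Glo luminescence after 30 min RT; signal loss marks cytotoxicity.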

[3] = molecular target: Cellular tumor antigen p53 (Homo sapiens) (UniProt P04637); test: TOX21_p53_BLA_p2_ratio: Tox21 HCT-116 p53 Agonism Beta-lactamase Assay, Ratio, Phase 2 (AID 2283592)
Cellular tumor antigen p53 (Homo sapiens), sequence (P04637 whole entry, looked up): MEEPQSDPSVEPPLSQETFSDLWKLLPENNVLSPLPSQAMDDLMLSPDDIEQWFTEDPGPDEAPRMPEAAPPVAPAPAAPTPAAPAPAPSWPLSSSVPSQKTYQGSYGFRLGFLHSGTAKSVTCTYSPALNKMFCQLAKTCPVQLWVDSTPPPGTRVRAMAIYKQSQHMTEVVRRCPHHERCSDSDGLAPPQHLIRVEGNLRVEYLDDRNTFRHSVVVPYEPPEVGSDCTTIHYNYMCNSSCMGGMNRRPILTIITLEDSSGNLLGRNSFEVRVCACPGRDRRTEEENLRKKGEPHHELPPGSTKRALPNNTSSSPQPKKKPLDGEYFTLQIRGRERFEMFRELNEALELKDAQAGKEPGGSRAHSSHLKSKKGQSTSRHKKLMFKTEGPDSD
Summary of the method: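 Cleaved-to-uncleaved substrate ratio (460 vs 530 nm) measured in HCT116 cells with an inducible beta-lactamase reporter linked to p53 activity. Compounds incubated 16 h at 37C before 2 h room-temperature CCF4-AM loading.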

[4] = TOX21_p53_BLA_p3_viability: Viability Assessment in the Tox21 HCT-116 p53 Agonism Beta-lactamase Assay, Phase 3 (AID 2283593);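 note: cells exposed to compound for 16 h before reading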
Summary of the method: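 HCT116 cells, 4000/well, dosed 5 h after plating by pin transfer (217-fold dilution from DMSO stock) and incubated 16 h at 37C, 5% CO2. Viability read as ATP luminescence with CellTiter-Glo after 30 min at room temperature.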

[5] = molecular target: Cellular tumor antigen p53 (Homo sapiens) (UniProt P04637); test: TOX21_p53_BLA_p3_ratio: Tox21 HCT-116 p53 Agonism Beta-lactamase Assay, Ratio, Phase 3 (AID 2283596)
Summary of the method: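 Cells were seeded at 4000/well, rested 5 h at 37C, then dosed with DMSO compound solutions (217-fold dilution) for 16 h. CCF4-AM substrate was loaded for 2 h at room temperature, and the 460/530 nm emission ratio was fitted for gain of signal versus DMSO.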

[6] = TOX21_p53_BLA_p4_viability: Viability Assessment in the Tox21 HCT-116 p53 Agonism Beta-lactamase Assay, Phase 4 (AID 2283597);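 note: hits lower the luminescence signal meaning cytotoxicity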
Summary of the method: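 Viability is taken as cellular ATP: after 16 h compound exposure of HCT116 cells and a 2 h room-temperature CCF4-AM substrate step, CellTiter-Glo reagent is added and luminescence is measured 30 min later.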

[7] = molecular target: Cellular tumor antigen p53 (Homo sapiens) (UniProt P04637); test: TOX21_p53_BLA_p5_ratio: Tox21 HCT-116 p53 Agonism Beta-lactamase Assay, Ratio, Phase 5 (AID 2283599)
Summary of the method: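 HCT-116 p53-bla cells (4000/well) plated 5 h, dosed with compound (217-fold DMSO dilution) for 16 h at 37 C; CCF4-AM substrate 2 h at room temperature. Activity is the 460/530 nm emission ratio (405 nm excitation), fitted in gain-of-signal direction versus DMSO.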

[8] = TOX21_p53_BLA_p5_viability: Viability Assessment in the Tox21 HCT-116 p53 Agonism Beta-lactamase Assay, Phase 5 (AID 2283600)
Summary of the method: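 Viability is taken from cellular ATP content, measured by luciferase luminescence in the same wells after the beta-lactamase ratio read. Cells are seeded at 4000 per well and exposed to DMSO-dissolved compounds, diluted 217-fold, for 16 h.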

[9] = molecular target: Cellular tumor antigen p53 (Homo sapiens) (UniProt P04637); test: TOX21_p53_BLA_p4_ratio: Tox21 HCT-116 p53 Agonism Beta-lactamase Assay, Ratio, Phase 4 (AID 2283601)
Summary of the method: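 HCT-116 p53 beta-lactamase reporter cells (4000/well) preincubated 5 h, then compound (217-fold dilution of DMSO stock) for 16 h at 37C. CCF4-AM substrate added 2 h at room temperature; 460/530 nm emission ratio fitted upward versus DMSO.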

Row | SMILES | outcome [1] | outcome [2] | outcome [3] | outcome [4] | outcome [5] | outcome [6] | outcome [7] | outcome [8] | outcome [9] | AC50 [2] | AC50 [4] | AC50 [6] | AC50 [8] | AC50 [1]
1 | COc1ccc(Nc2ccccc2)c(C)c1 | inactive | inactive | inactive | inactive | inactive | inactive | inactive | inactive | inactive |  |  |  |  | 
2 | CCCCCCCCCC=O | inactive | inactive | inactive | inactive | inactive |  |  | inactive | inactive |  |  |  |  | 
3 | Nc1cc(Cl)c(O)c(Cl)c1 | inactive | inactive | inactive | inactive | inactive | inactive | inactive |  | inactive |  |  |  |  | 
4 | Nc1cccc(S(=O)(=O)c2cccc(N)c2)c1 | inactive | inactive | inactive | inactive | inactive | inactive | inactive | inactive | inactive |  |  |  |  | 
5 | OCCOCCOCCOCCO | inactive | inactive | inactive | inactive | inactive | inactive | inactive | inactive | inactive |  |  |  |  | 
6 | O=C[C@@H](O)[C@H](O)[C@H](O)CO | inactive | inactive | inactive | inactive |  |  |  | inactive | inactive |  |  |  |  | 
7 | C[C@H]1C[C@H]2[C@@H]3CCC4=CC(=O)C=C[C@]4(C)[C@@]3(F)[C@@H](O)C[C@]2(C)[C@@]1(O)C(=O)COP(=O)(O)O | inactive | inactive | inactive | inactive |  | inactive |  | inactive | inactive |  |  |  |  | 
8 | CCN(CC)c1ccc2c(-c3ccccc3C(=O)O)c3ccc(=[N+](CC)CC)cc-3oc2c1 | inactive | inactive | inactive | inactive | inactive | inactive | inactive | inactive | inactive |  |  |  |  | 
9 | COC(=O)OC | inactive | inactive | inactive | inactive |  | inactive | inactive | inactive | inactive |  |  |  |  | 
10 | CCCCC(CC)COC(=O)/C=C\C(=O)OCC(CC)CCCC (stereo unspecified) | inactive | inactive | inactive | inactive |  | inactive | inactive |  | inactive |  |  |  |  | 
11 | CC(C)C(C)(C)C(C)(C)C(C)(C)S | inactive | inactive | inactive | inactive |  | inactive | inactive | inactive | inactive |  |  |  |  | 
12 | CCN(CC)c1ccc(C(=C2C=CC(=[N+](CC)CC)C=C2)c2ccc(S(=O)(=O)O)cc2S(=O)(=O)[O-])cc1 | inactive |  | inactive |  |  |  |  |  |  | 26.5 µM (active) | 23.1 µM (active) | 46.1 µM (active) | 36.1 µM (active) | 
13 | NCCNCCN | inactive | inactive | inactive | inactive | inactive | inactive | inactive | inactive | inactive |  |  |  |  | 
14 | CC(=O)Nc1ccc(C)cc1C | inactive | inactive | inactive | inactive | inactive |  | inactive |  | inactive |  |  |  |  | 
15 | O=C(O)c1ccc(C(=O)O)cc1 | inactive | inactive | inactive | inactive | inactive | inactive | inactive | inactive | inactive |  |  |  |  | 
16 | CCCCCCCCCCCCCCCCCC(=O)OCC(CC)CCCC (stereo unspecified) | inactive | inactive | inactive | inactive |  | inactive | inactive |  | inactive |  |  |  |  | 
17 | CNC(=O)Oc1ccc2c(c1)[C@]1(C)CCN(C)[C@@H]1N2C | inactive | inactive | inactive | inactive | inactive | inactive | inactive | inactive | inactive |  |  |  |  | 
18 | NC(N)=NC(=O)c1nc(Cl)c(N)nc1N | inactive | inactive | inactive | inactive | inactive | inactive | inactive | inactive | inactive |  |  |  |  | 
19 | C#C[C@]1(O)CC[C@H]2[C@@H]3CCC4=Cc5oncc5C[C@]4(C)[C@H]3CC[C@@]21C |  | inactive | inactive | inactive |  | inactive | inactive | inactive | inactive |  |  |  |  | 151 µM (active)
20 | CC(=O)[C@H]1CC[C@H]2[C@@H]3CC=C4C[C@@H](O)CC[C@]4(C)[C@H]3CC[C@]12C | inactive | inactive | inactive | inactive | inactive | inactive | inactive | inactive | inactive |  |  |  |  | 
21 | O=[N+]([O-])c1cc(C(F)(F)F)ccc1Cl | inactive | inactive | inactive | inactive |  | inactive |  | inactive | inactive |  |  |  |  | 
22 | O=C(O)c1cccc(C(F)(F)F)c1 | inactive | inactive | inactive | inactive |  | inactive | inactive | inactive | inactive |  |  |  |  | 
23 | COc1cccc(OC)c1 | inactive | inactive | inactive | inactive |  |  |  | inactive | inactive |  |  |  |  | 
24 | CCc1ccc(C=O)cc1 | inactive | inactive | inactive | inactive | inactive |  |  | inactive |  |  |  |  |  | 
25 | CC(C)C1CCC(O)CC1 (stereo unspecified) | inactive | inactive | inactive | inactive |  | inactive |  | inactive | inactive |  |  |  |  | 
26 | COCCOCCOCCOCCOCCO | inactive | inactive | inactive | inactive | inactive |  | inactive |  | inactive |  |  |  |  | 
